Calls of active or inactive are those of the source.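 Rule for the calls: active = cell event count below 40, meaning activity score above 60 where score is 100 minus count; inactive = the rest.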
Assay: LNCaP cell loss by flow event count, confirmation, cytotoxicity control for prostate differentiation activator project, single point (AID 1076);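 note: counts scatter-gated live cells after medium removal discards detached dead cells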
Settings: flow cytometry event count, 4 d, stronger effect = lower value

CCCNC(=O)C1CN(S(=O)(=O)c2ccccc2)CCN1S(=O)(=O)c1ccccc1 (centres undefined)
cell event count (at 100 µM): 120 (inactive)
cell event count (event count, at 10 µM): 67

O=C(CN1CCC(n2nnc3cc(F)ccc32)CC1)Nc1ccc2c(c1)CCC2
cell event count (at 100 µM): 210 (inactive)
cell event count (event count, at 10 µM): 466

CCN(CC)CCCNC(=O)c1cc2c(-c3ccc(Cl)cc3)nn(C)c2s1
cell event count (at 100 µM): 13 (active)
cell event count (event count, at 10 µM): 71.5

O=C(c1ccccc1)c1ccc(N2CCNCC2)cc1
cell event count (at 100 µM): 135 (inactive)
cell event count (event count, at 10 µM): 168

Cn1c(=O)n(C)c2cc(CN3C(=O)OC(C)(C)C3(C)O)ccc21 (centres undefined)
cell event count (at 100 µM): 211 (inactive)
cell event count (event count, at 10 µM): 145

CCOC(=O)N1CCC(NC(=O)C2CCCN(Cc3nc(-c4cccc(Cl)c4)oc3C)C2)CC1 (centres undefined)
cell event count (at 100 µM): 33 (inactive)
cell event count (event count, at 10 µM): 114

c1ccc(N2CCN(c3nnc(Cc4cccnc4)c4ccccc34)CC2)nc1
cell event count (at 100 µM): 40 (inactive)
cell event count (event count, at 10 µM): 434

COc1ccc2c(c1)CCc1c(C(=O)Nc3cc(C)n(Cc4ccc(Cl)cc4)n3)noc1-2
cell event count (at 100 µM): 43 (inactive)
cell event count (event count, at 10 µM): 406

N#C/C(=C\c1ccc(O)c(O)c1)C(=O)NCCCc1ccccc1
cell event count (at 100 µM): 38 (inactive)
cell event count (event count, at 10 µM): 99

CC1CCCCN1CCNC(=O)c1cc2c(-c3ccccc3F)nn(C)c2s1 (centres undefined)
cell event count (at 100 µM): 255 (inactive)
cell event count (event count, at 10 µM): 384

COc1ccc(Nc2nc(N)nc(CN3CCC(Cc4ccccc4)CC3)n2)cc1
cell event count (at 100 µM): 6 (active)
cell event count (event count, at 10 µM): 7.5

Cc1ccc(Cn2ccc(NC(=O)c3cc(-c4ccc(Br)cc4)on3)n2)cc1
cell event count (at 100 µM): 257 (inactive)
cell event count (event count, at 10 µM): 132

Cc1cc(=O)n2nc(N3CCCC(C(=O)NCc4ccco4)C3)sc2n1 (centres undefined)
cell event count (at 100 µM): 325 (inactive)
cell event count (event count, at 10 µM): 102

Cn1c(=O)cc(SCC(=O)NCCCN2CCN(c3ccc(F)cc3)CC2)c2ccccc21
cell event count (at 100 µM): 30 (inactive)
cell event count (event count, at 10 µM): 211

CCOc1ccccc1NC(=O)c1nc[nH]c1C(=O)Nc1ccccc1OCC
cell event count (at 100 µM): 20 (inactive)
cell event count (event count, at 10 µM): 248

COc1ccc(CCNC(=O)C2CCCN(Cc3nc(-c4cccc(Cl)c4)oc3C)C2)cc1OC (centres undefined)
cell event count (at 100 µM): 21 (inactive)
cell event count (event count, at 10 µM): 247

Cc1oc(-c2cccc(Cl)c2)nc1CN1CCC(C(=O)NCc2cccnc2)CC1
cell event count (at 100 µM): 38 (inactive)
cell event count (event count, at 10 µM): 150

CCCOc1ccccc1C1CC(=O)Nc2cc3c(cc21)OCO3 (centres undefined)
cell event count (at 100 µM): 6 (active)
cell event count (event count, at 10 µM): 56

CCN1CCCC1CNC(=O)c1cc2c(-c3ccc(Cl)cc3)nn(C)c2s1 (centres undefined)
cell event count (at 100 µM): 14 (inactive)
cell event count (event count, at 10 µM): 88.5

CCN1CCN(c2cc(C)c3cc(NC(=O)c4ccc(Br)o4)ccc3n2)CC1
cell event count (at 100 µM): 36 (inactive)
cell event count (event count, at 10 µM): 233

CCOC(=O)c1ccc(NC(=O)Nc2ccc3c4c(cccc24)C(=O)N3CC)cc1
cell event count (at 100 µM): 70 (inactive)
cell event count (event count, at 10 µM): 254

Cc1cccc(-c2nc(CN3CCCC(C(=O)NC4CCCCC4)C3)c(C)o2)c1 (centres undefined)
cell event count (at 100 µM): 28 (inactive)
cell event count (event count, at 10 µM): 170

CC1(C)CC(=O)c2cc(OCC(=O)NCCCN3CCN(c4ccc(F)cc4)CC3)ccc2O1
cell event count (at 100 µM): 17 (inactive)
cell event count (event count, at 10 µM): 112

Cc1ccccc1-c1nc(CN2CCC(C(=O)NCc3ccco3)CC2)c(C)o1
cell event count (at 100 µM): 158 (inactive)
cell event count (event count, at 10 µM): 296

Cn1c(C(=O)NCCN2CCN(c3ccccc3F)CC2)cc2c(=O)n(C)c3ccccc3c21
cell event count (at 100 µM): 2 (inactive)
cell event count (event count, at 10 µM): 194

Cc1ccccc1-c1nc(CN2CCC(C(=O)N3CCN(c4ccccn4)CC3)CC2)c(C)o1
cell event count (at 100 µM): 73 (inactive)
cell event count (event count, at 10 µM): 190

CCc1ccc(-c2nc(CN3CCCC(C(=O)O)C3)c(C)o2)cc1 (centres undefined)
cell event count (at 100 µM): 153 (inactive)
cell event count (event count, at 10 µM): 123

COc1ccc(-c2noc(CCC(=O)NCCCN3CCC(Cc4ccccc4)CC3)n2)cc1
cell event count (at 100 µM): 23 (active)
cell event count (event count, at 10 µM): 51

CCN(CC)CCNC(=O)c1ccc(N2CCCCC2)c(NS(=O)(=O)c2ccc(C)cc2)c1
cell event count (at 100 µM): 17 (inactive)
cell event count (event count, at 10 µM): 197

Cc1oc(-c2ccccc2F)nc1CN1CCC(C(=O)NCCC2=CCCCC2)CC1
cell event count (at 100 µM): 17 (inactive)
cell event count (event count, at 10 µM): 402

CCc1ccc(-c2nc(CN3CCC(C(=O)NCCN(CC)c4ccccc4)CC3)c(C)o2)cc1
cell event count (at 100 µM): 6 (inactive)
cell event count (event count, at 10 µM): 150

Cc1ccc(Oc2ccc(S(=O)(=O)N3CCOCC3)cc2C(N)=O)c(-n2nc3ccccc3n2)c1
cell event count (at 100 µM): 5 (inactive)
cell event count (event count, at 10 µM): 126

COc1ccc(Nc2nc(N3CCCC3)c3ccccc3n2)cc1
cell event count (at 100 µM): 50 (inactive)
cell event count (event count, at 10 µM): 180

CC1=C(n2nnc3ccccc32)C(c2ccccc2)C(C#N)=C(N)O1 (centres undefined)
cell event count (at 100 µM): 96 (inactive)
cell event count (event count, at 10 µM): 97.5

CCOc1ccccc1NC(=O)CCC(=O)O
cell event count (at 100 µM): 239 (inactive)
cell event count (event count, at 10 µM): 200

CCOC(=O)c1[nH]c(C)c(C(=O)N2CCc3ccccc32)c1C
cell event count (at 100 µM): 13 (active)
cell event count (event count, at 10 µM): 67

CCn1c(=O)cc(SCC(=O)NCCCN2CCN(c3ccc(F)cc3)CC2)c2ccccc21
cell event count (at 100 µM): 14 (inactive)
cell event count (event count, at 10 µM): 241

— PubChem BioAssay AID1076 (NMMLSC, 2008)
